Only some compounds are listed: those with a hit (about 3.5% of all), similar ones and a draw of the others.
MITF inh: human MITF inhibition, primary screen; inhibition, % at 2.6 µM; 650,000 compounds, 0.91% hits; AlphaScreen MITF homodimerization, bead proximity signal; AID 1259374; O75030; in the data active means inhibition above about 50%
TEAD-YAP block: TEAD-YAP interaction inhibition. HEK-TIYL cells, TEAD-Gal4/YAP UAS-luciferase luminescence. inhibition, % at 9.12 µM. 640,000 compounds, 1.4% hits. AID 1259422; in the data active means inhibition above about 32%
GPR151 activ: human GPR151 activation; activation, % at 11.2 µM; 650,000 compounds, 1% hits; Q8TDV0; PathHunter beta-arrestin GPR151 cells, luminescence; in the data active means activation above about 4.9%
Target sequence (Q8TDV0 whole entry, looked up): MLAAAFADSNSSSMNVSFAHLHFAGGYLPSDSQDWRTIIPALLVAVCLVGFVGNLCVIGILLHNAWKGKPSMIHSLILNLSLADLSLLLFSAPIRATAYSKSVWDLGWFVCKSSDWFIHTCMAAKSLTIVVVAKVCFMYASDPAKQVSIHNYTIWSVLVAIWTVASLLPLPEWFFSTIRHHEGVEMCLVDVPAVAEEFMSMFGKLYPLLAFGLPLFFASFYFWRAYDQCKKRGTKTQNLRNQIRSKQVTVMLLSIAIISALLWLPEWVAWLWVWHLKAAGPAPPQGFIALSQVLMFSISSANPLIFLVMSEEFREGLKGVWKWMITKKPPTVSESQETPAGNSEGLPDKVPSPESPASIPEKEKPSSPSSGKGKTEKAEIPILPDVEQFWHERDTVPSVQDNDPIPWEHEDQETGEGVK
FBW7 activator: activators of human E3 ligase FBW7; Q969H0; normalized activity (activation), % at 26.1 µM; AID 1259310; AlphaScreen FBW7–phospho-cyclin E peptide binding, activator screen; 650,000 compounds, 0.13% hits; in the data active means normalized activity above about 1.9%;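 further: purified mutant Fbw7 with reduced substrate affinity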
MITF inh conf: human MITF inhibition, confirmation | shares compounds with MITF inh | 4,700 compounds, 16% hits | inhibition, % at 2.6 µM | AlphaScreen MITF homodimerization, biotin/His-MITF beads;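 active means inhibition above a cutoff derived from the DMSO control wells, cut at about 28% in these data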;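 further: inhibitors lower the bead chemiluminescence by keeping MITF from dimerizing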
AS interf DR: counter-screen: compounds optically interfering with AlphaScreen. shares compounds with MITF inh. AlphaScreen optical interference counterscreen, cell-free. IC50, µM. 480 compounds, 6% hits. AID 1259373; call rule not given here
AlphaScreen intf2: counter-screen: compounds optically interfering with AlphaScreen; LysRS AlphaScreen counterscreen, signal interference, triplicate; inhibition, % at 2.6 µM; 4,700 compounds, 7.6% hits; shares compounds with MITF inh;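 active means inhibition above a cutoff derived from the DMSO control wells, cut at about 30% in these data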
Numbers stand for hits; 0 = inactive; - = no result shown.

SMILES	MITF inh	TEAD-YAP block	GPR151 activ	FBW7 activator	MITF inh conf	AlphaScreen intf2	others
COc1ccc(-c2cc(C(=O)N3C(C)CCCC3C)[nH]n2)cc1 (configuration not stated)	0	0	0	0	-	-
NNC(=O)c1cc(-c2ccc(Cl)cc2)n[nH]1	56	0	0	0	0	0
CC(=O)NC(CC(C)C)c1nnc2n1CCN(Cc1ccc3cccnc3c1)CC2 (configuration not stated)	0	0	0	0	-	-
O=C(c1cn(-c2ccccc2)nc1-c1ccc2c(c1)OCCO2)N1CCOCC1	58.0	0	0	0	0	0
COc1ccc(CN(C)CCc2ccccn2)c(OC)c1OC	58.0	0	0	0	0	0
N[C@@H](C(=O)N[C@@H]1C(=O)N2C(C(=O)O)=C(CSC3CNNN3)CS[C@H]12)c1ccc(O)cc1 (stereo partly drawn) (tested in a mixture with another compound)	63.0	0	0	0	72.5	0	AS interf DR=0.668
CSCCC(=O)N1CCC(CCC(=O)Nc2cccc(C)c2)CC1	0	0	0	0	-	-
CCCCOc1ccc(C(=O)N/C(=C/c2ccco2)C(=O)O)cc1	51	0	0	0	64	0	AS interf DR=0
COc1cc(CN2CCN(Cc3ccccc3C)CC2)cc(OC)c1O	58.6	0	0	0	0	0
CN(CCc1ccccn1)S(=O)(=O)c1ccc(F)cc1	75.3	0	0	0	0	0
O=C(Nc1ccccc1C(F)(F)F)NN1CCOCC1	0	0	0	0	-	-
O=C1OC(c2cc(C3=N/C(=C\c4ccccc4)C(=O)O3)cc(C3=N/C(=C/c4ccccc4)C(=O)O3)c2)=N/C1=C\c1ccccc1	58	0	0	0	30	0
C=CCc1ccc(OCCN2CCN(CC)CC2)c(OC)c1	71	0	0	0	0	0
CN(C(=O)c1cccs1)C(Cc1ccccc1)C1CCN(C(=O)c2ccn(C)n2)CC1 (configuration not stated)	74	0	0	0	0	0
Cc1cc(Br)ccc1OCCOCCN1CCN(C)CC1	57	0	0	0	0	0
O=C1OC(c2cccc([N+](=O)[O-])c2)=N/C1=C\c1ccc(OCc2ccccc2)cc1	64	0	0	0	37	0
COc1cccc(CN2CCN(Cc3cccnc3)CC2)c1OC	76	0	0	0	0	0
COc1ccc(CN2CCN(C(=O)c3cccc(F)c3)CC2)cc1Br	58.9	0	0	0	0	0
O=C1N[C@H](CO)C(=O)N2CCN(CCc3ccccc3)C[C@H]12	0	0	0	0	-	-
C/C(=N\NC(=O)CNC(=O)C(c1ccccc1)c1ccccc1)c1ccc(N(C)C)cc1	0	0	0	0	-	-
CCOC(=O)C(=O)C(C#N)c1ccccc1 (configuration not stated)	83	0	0	0	0	0
O=C(/C=C/c1ccco1)N1CCN(Cc2nc3ccccc3n2Cc2ccccc2)CC1	60	0	0	0	0	0
OCCN1CCN(Cc2cc(Br)cs2)CC1	73	0	0	0	0	0
CCOc1cc(CN2CCN(Cc3ccccc3C)CC2)ccc1OC	52	0	0	0	0	0
Cc1cc(C)cc(C(=O)NCCn2cc(SCC(N)=O)c3ccccc32)c1	0	0	0	0	-	-
SMILES	MITF inh	TEAD-YAP block	GPR151 activ	FBW7 activator	MITF inh conf	AlphaScreen intf2	others
COc1ccccc1CN1CCOCC1	58.5	0	0	0	0	0
O=C(COc1ccccc1)NC(=S)Nc1ccc(Cl)cn1	0	0	0	0	-	-
Cc1cccc(NCc2ccncc2)c1	77.0	0	0	0	0	0
O=S(=O)(c1ccc(Cl)cc1)N1CCN(Cc2cccc(F)c2)CC1	64	0	0	0	0	0
CN(C)CCCn1c(SCc2ccccc2)nnc1-c1ccncc1	73	0	0	0	0	0
CC1Cn2c(nnc2-c2cccc(F)c2)S1 (configuration not stated)	0	0	0	0	-	-
O=C(CCc1ccccc1)Nc1cc(Cl)ccc1Cl	0	0	0	0	-	-
COc1ccc(C2CC(C(F)(F)F)n3nc(C(=O)Nc4cccc5ccccc45)c(Cl)c3N2)cc1OC (configuration not stated)	0	0	0	0	-	-
Cc1cc(OCCCN2CCN(C)CC2)cc(C(C)C)c1	70	0	0	0	0	0
O=C(NCc1ccco1)/C(=C\c1ccc(Br)cc1)NC(=O)c1ccco1	0	0	0	0	-	-
CN(C(=O)c1cc2nc(-c3ccc(Br)cc3)cc(C(F)(F)F)n2n1)C1CCCCC1	0	0	0	0	-	-
CCOC(=O)C(N)CSC1CC(=O)N(c2ccc(OC)cc2)C1=O (configuration not stated)	0	0	0	0	-	-
Cc1ccc(-c2ncn(-c3ccc(Nc4nccc(-c5ccc(Cl)nc5)n4)cc3)n2)cn1	0	0	0	0	-	-
OC1(C2(O)CC(c3ccccc3)NO2)CCCCC1 (configuration not stated)	0	0	0	0	-	-
O=[N+]([O-])c1cccc(CN2CCN(C3CC4CCC3C4)CC2)c1 (configuration not stated)	57	0	0	0	0	0
CCOC(=O)c1c(NC(=O)c2cccc(OC)c2)sc(C(C)=O)c1C	0	0	0	0	-	-
CCN1CCN(CCOCCOc2ccccc2-c2ccccc2)CC1	64	0	0	0	0	0
CCC(C)NC(=O)c1sc2ncn(CCOC)c(=O)c2c1C (configuration not stated)	0	0	0	0	-	-
CC(NC(=O)COc1ccccc1)c1nnc2n1CCN(Cc1cccc(F)c1F)CC2 (configuration not stated)	0	0	0	0	-	-
CCOc1ccccc1OCCN1CC(C)OC(C)C1 (configuration not stated)	0	0	0	0	-	-
Cc1ccc2c(c1)cc(CN(Cc1nnnn1C(C)(C)C)C1CCCCC1)c1nnnn12	0	0	0	0	-	-
COc1ccc(CN2CCN(Cc3cc(OC)c(OC)cc3[N+](=O)[O-])CC2)cc1OC	67.5	0	0	0	0	0
Cn1c2ccccc2c2c(C(=O)N3CCCC3)cn(C3CCCC3)c(=O)c21	0	0	0	0	-	-
N#CC1(C#N)[C@H](c2cccnc2)[C@@H](C(=O)c2ccccc2)N2c3ccc(Cl)cc3C=C[C@@H]21	0	0	0	0	-	-
Cc1[nH]c(=O)[nH]c1C(=O)CCCCC(=O)OCC(=O)Nc1ccc(S(N)(=O)=O)cc1	95	0	0	0	101	75
CC1CCCN(C(=O)C2CCN(Cc3cccc(O)c3)CC2)C1 (configuration not stated)	0	0	0	0	-	-
C=CCNCCOCCOc1ccc(Cl)cc1C(C)(C)C	69	0	0	0	0	0
COc1ccc(-c2nc(C)cc(NCCc3ccc(O)cc3)n2)cn1	0	0	0	0	-	-

Assay outcomes from PubChem BioAssay.
